Source: PubChem BioAssay
Sm TGR block: blocks Schistosoma mansoni thioredoxin glutathione reductase. Q962Y6. purified TGR, DTNB reduction, TNB absorbance 405 nm. Potency, µM (top dose mostly 114 µM), for inactives: at the top dose activity change, negative = inhibition, usual class: inhibitors. 360,000 compounds, 3% hits; also: potency is read from the fitted curve at half-maximal effect; % is scaled to controls: 0 for no effect and ±100 for the full control effect; nearly all actives have a fitted effect of over 60% in size
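First, TGR (20 nM dispensed) and NADPH were mixed with compound. Second, a 15 min room-temperature incubation followed. Third, further NADPH and then DTNB were added to start the reaction. Finally, TNB absorbance was monitored kinetically.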
Shiga inhibitor: inhibitors of Shiga toxin in Vero cells. Vero cells, Shiga toxin protein synthesis inhibition reporter. inhibition, % at 38.7 µM. 290,000 compounds, 9.2% hits; in the data active = inhibition mostly above about 28%, no sharp cut-off; inactive = mostly below about 43%; also: 0% is about no effect
NS1 inh: blocks influenza NS1 protein function | 270,000 compounds, 0.4% hits | Potency, µM (titrated, usually from 46.1 µM), for inactives: at the top dose activity, positive = more growth | AID 2326; calls by dose curve; also: potency is read from the fitted curve at half-maximal effect; actives are rising curves; nearly all actives have a fitted effect of over 50% in size
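S. cerevisiae expressing influenza A NS1, grown in glucose, washed, then diluted 1:100 into pH 6.0 -URA galactose medium with 23 nl compound. Growth recovery read as OD600; NS1-free strain serves as control.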
Pf growth 96h: P. falciparum growth inhibition at 96 hour, primary screen for plastid delayed-death inhibitors; AID 504834; Potency, µM (series often up to 28.7 µM), inactives show at the top dose activity change, negative = inhibition, most hits filed as inhibitors; P. falciparum luciferase reporter growth, 96 h; 320,000 compounds, 6.9% hits; also: potency is read from the fitted curve at half-maximal effect; % is scaled to controls: 0 for no effect and ±100 for the full control effect
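Delayed-death screen, second-generation endpoint: infected erythrocytes, 2% hematocrit, 0.05% parasitemia final; 96 hours at 37 C, 5% CO2; luciferase detection reagent; luminescence decrease equals reduced growth.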
CHX counter: counter-screen for Shiga toxin inhibitors: cycloheximide protein synthesis inhibition | cell reporter, cycloheximide protein synthesis inhibition counterscreen | max response, % | 300,000 compounds, 12% hits | AID 2314; in the data active = max response mostly above about 13%, no sharp cut-off; inactive = mostly below about 14%; also: read at 38.3 µM for the half of the compounds with a filed dose; 0% is about no effect
Pf growth 48h: inhibits P. falciparum growth in the first generation, 48 h. P. falciparum luciferase growth in erythrocytes, 48 h. Potency, µM (highest dose often 28.7 µM), for the others: at the highest dose activity change, negative = inhibition, hits mostly inhibitors. 310,000 compounds, 5.9% hits. AID 504832; also: potency is read from the fitted curve at half-maximal effect; % is scaled to controls: 0 for no effect and ±100 for the full control effect
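Cell-based growth assay: transgenic P. falciparum expressing firefly luciferase, cultured in red cells within RPMI 1640 containing 0.5% w/v Albumax, 24 mM bicarbonate and gentamycin. A drop in luciferase activity indicates inhibition.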
* = called active by the depositor; i = inactive; ? = inconclusive; · = no result given; [ ] = dose if it differs, or a comment. A selection: hits, their analogues and other compounds. The true share with any hit is near 21%. Unless noted, calls follow the shape of the dose curve; as a rule, active = well fitted curve in the direction sought with a large enough effect; inconclusive = small, poorly fitted or top-dose-only effect, or another doubt; inactive = no such curve, though single readings can be large; an effect the other way counts as inactive or inconclusive.

SMILES | Sm TGR block | Shiga inhibitor | NS1 inh | Pf growth 96h | CHX counter | Pf growth 48h
Cc1cccc2cc(CN(Cc3cccnc3)C(=S)NCCCN(C)C)c(=O)[nH]c12 | 7% | 17 | -7% | ? | -1 | ?
COc1ccc(/C=N/NC(=O)c2cccc(Br)c2)cc1CN1CCOCC1 | 2% | 18 | -1% | 20% | 19* | -11%
Cc1cccc(NC2=C/C(=N/S(=O)(=O)c3cccs3)c3ccccc3C2=O)c1 | -17% | 26 | 11% | -9% | 14* | 0.52µM*
CN(CC(=O)Nc1ccccc1Br)C(=O)CN1CCN(Cc2ccc(Cl)cc2)CC1 | -28% | · | · | 0% | · | ?
CC(C)C(=O)N1CCC(n2nccc2NC(=O)CCOc2ccccc2)CC1 | 0% | 17 | 1% | ? | 17* | -11%
Cc1ccc(OCc2cc(C(=O)NC3CCCCC3)no2)cn1 | 0% | -6 | -13% | 13µM* | 8 | 17%
Cc1nn(-c2ccccc2)c(Cl)c1C(=O)NCc1cccs1 | -1% | 5 | 8% | ? | -2 | 3%
Cc1cc[c]([Sb]2[O]C([C@H](O)[C@H](O)C(=O)O)[C@@H](CO)[O]2)cc1 (stereo partly drawn) | · | · | 2% | · | · | ·
CCCSc1nc2c(c(=O)[nH]1)C(c1ccc(F)cc1F)CC(=O)N2 (stereo not drawn) | -3% | · | · | · | · | ·
O=C(N/N=C/c1cccs1)c1ccc2ncccc2c1 | 1% | 46* | -7% | 1% | 18 | -6%
CC12CCC=CC1C(c1cccc(Br)c1)N(Cc1ccccc1)C2=O (stereo not drawn) | · | -5 | · | · | -2 | ·
CC(C)[C@H](NS(=O)(=O)c1ccc2c(c1)OCCO2)C(=O)OCC(=O)Nc1cc(Cl)ccc1Cl | -2% | -7 | -16% | 26% | -3 | 0%
O=C1OC(OC(=O)c2cccnc2Nc2cccc(C(F)(F)F)c2)c2ccccc21 (stereo not drawn) | · | -2 | · | -15% | 5 | -7%
CN(CC(=O)Nc1ccc2c(c1)OCO2)S(=O)(=O)c1cccs1 | 0% | 67* | -2% | ? | 47* | 84%
C=CCNc1nc(-c2ccccn2)nnc1-c1ccccc1 | -10% | 4 | -171% | 1.7µM* | -3 | ·
Cc1ccc(/C=C/c2onc(C)c2S(=O)(=O)N2CCC(C(=O)Nc3ccccc3C(F)(F)F)CC2)cc1 | 3% | · | · | · | · | ·
COc1ccc(-c2cn3nc(N4CCCC(C(=O)Nc5cccc(OC)c5)C4)sc3n2)cc1 (stereo not drawn) | 19% | · | · | · | · | ·
CCCOc1cccc(C(=O)Nc2cccc(-c3nc4ncccc4o3)c2C)c1 | 5% | · | · | · | · | ·
Cc1ccc2nc(CSc3nnc(NC(=O)COc4ccccc4)s3)cc(=O)n2c1 | -2% | · | · | · | · | ·
CCC(=O)N(Cc1ccco1)Cc1cc2cccc(C)c2n2nnnc12 | -9% | -4 | · | ? | -3 | -11%
CCOC(=O)c1ccc(CN(Cc2ccc(F)cc2)S(=O)(=O)c2cc(C(=O)Nc3ccccc3CC)ccc2F)cc1 | 5% | · | · | · | · | ·
COc1cccc(NC(=O)CN(C)CC(=O)Nc2ccc(C)c([N+](=O)[O-])c2)c1 | 11% | -3 | -7% | 0% | -3 | -2%
CCOC(=O)C1=C(C)NC(=S)NC1c1ccc(-c2ccc(Cl)cc2)o1 (stereo not drawn) | 22µM* | 17 | 23% | 7.4µM* | 1 | ?
COCCNC(=O)CSc1nc(-c2ccccc2)cs1 | 9% | 45* | -5% | 281% | 25* | 51%
CCOc1ccc(NC(=O)Nc2cccc(C)n2)cc1 | 29% | 72* | -7% | ? | 28* | 77%
SMILES | Sm TGR block | Shiga inhibitor | NS1 inh | Pf growth 96h | CHX counter | Pf growth 48h
O=C(Nc1ccc(Cl)c(S(=O)(=O)N2CCOCC2)c1)c1ccc2c(c1)OCCO2 | -10% | 47* | · | ? | 24* | 13µM*
COc1ccc(NC(=O)CCNS(=O)(=O)c2ccc3c(c2)CCN3C(=O)C2CC2)cc1Cl | -5% | · | · | · | · | ·
CCOC(=O)c1nnn(-c2nonc2N)c1CSc1ccccc1 | -7% | -4 | -11% | 3.3µM* | -5 | ·
COc1ccc(NC(=O)CCc2nnc3n(C)c(=O)c4sccc4n23)cc1Cl | 5% | · | · | · | · | ·
CC(C)(C)c1ccc(C(=O)NCC(=O)OCC(=O)Nc2ccccc2[N+](=O)[O-])cc1 | 7% | 45* | -34% | 53% | 41* | 26%
CN(C)C(=O)N1CCN(c2nc(-c3ccccc3)cs2)CC1 | -4% | 52* | -18% | 17% | 35* | 2%
Cc1ccc2oc3c(c(=O)c2c1)C(c1cccc(Cl)c1)N(CCCN1CCOCC1)C3=O (stereo not drawn) | ? | -4 | -7% | ? | -3 | 2.6µM*
CC(=O)Nc1cccc(NC(=O)c2ccc3c(c2)CCN3S(=O)(=O)c2ccccc2)c1 | -1% | -2 | 6% | ? | -1 | ?
C/C(CC(=O)Nc1cc(C)ccn1)=N\NC(=O)c1ccc(C)cc1 | 0%[57.1 µM] | 53* | 7% | 4% | 29* | 6%
COc1ccc(N(CC(=O)NC(C)c2ccccc2)S(=O)(=O)c2c(C)nn(C)c2C)cc1 (stereo not drawn) | 2% | · | · | · | · | ·
Cc1cccc(-n2ncc(C(=O)NC3CCCC3)c2C2CCN(C(=O)OC(C)(C)C)CC2)c1 | -17% | 13 | 12% | ? | 1 | 1.5µM*
CCC1=C(OC(=O)N(CC)CC)N2C(=O)OC(=NCC3CC3)[C@]2(Cc2ccccc2)[C@H]2C1=CC[C@H]1C(=O)NC(=O)[C@H]12 | 11% | 2 | -4% | 7.4µM* | -2 | 10µM*
O=C(NCC(O)c1ccccc1)c1cccs1 (stereo not drawn) | 13% | 79* | 4% | 94% | 42* | 101%
N=c1c(C(=O)NC2CCCCC2)cc2c(=O)n3ccccc3nc2n1CC1CCCO1 (stereo not drawn) | -5% | 8 | 2% | ? | -3 | ?
CCCC(=O)NC(c1ccccc1Cl)c1ccc2cccnc2c1O (stereo not drawn) | -1% | 7 | -82% | ? | 1 | ?
O=C(/C=C/c1ccccc1[N+](=O)[O-])Oc1ccccc1 | 5% | -6 | -5% | 20% | 1 | 16%
COc1ccc(/C=N/NC(=O)c2cc(C3CC3)[nH]n2)cc1OC | 3% | 52* | 6% | -28% | 11 | -16%
O=C(Nc1ccon1)c1ccc(Br)o1 | 0% | -7 | -2% | ? | 0 | 13%
Cc1cc(-c2csc(Nc3ccccn3)n2)ccc1F | 14% | 116* | -21% | ? | 42* | -13%
CCc1ccc(NCc2nc3ccccc3c(=O)[nH]2)cc1 | 0% | 88* | 2% | -40% | 25* | -61%
NC(=O)C1CCN(c2nc(-c3ccccc3)nc3c2oc2ccccc23)CC1 | -2% | -3 | 3% | 1.5µM* | -2 | 31%
